Reference: PubChem BioAssay (NCI)
About 83,000 compounds went through this panel and 20% of them were active in at least one assay; those are over-represented in the sample as a whole.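 Testing used 96-well plates and a 48-hour single-concentration exposure. Example: -40 means 40% of the starting cells died.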 Unmarked numbers belong to inactive results. Activity calls are given as the source filed them. How the source made its calls: active means growth percent below 10; inactive means the rest.

These compounds were tested on HL-60(TB) leukemia (assay: NCI-60 one-dose screen, 48 h (100 = growth as untreated, 0 = no growth, -100 = all killed)). Details: 10 µM unless noted.
Cc1nc(Nc2ccc(NC(=S)Nc3ccccc3)cc2)c2ccccc2n1 gave a growth of 86.4%. With CCN1C(=O)C(C)C=C(C)C=C1C (stereo not given) the growth was 94.4%. For Cc1oc2nc[nH]c(=O)c2c1C(=O)/C=C/c1ccc(Cl)cc1Cl, the growth was 7.83% (active). For COc1ccc2nc(-c3cc(-c4cc(OC)c(OC)c(OC)c4)n[nH]3)[nH]c2c1, the growth was -38.7% (active). Cc1cnc(NC(=O)Nc2cc(Br)c(C)cc2OC[C@@H]2CNCCO2)cn1 was tested, and the growth was -25.3% (active). O=C(c1ccccc1)c1ccc(C2CCCCC2)cc1 showed a growth of 101%. With O=C(O)CCN1CCN(c2cccc(Cl)c2)CC1 the growth was 97%. For COc1cc(NC(N)=NCCC(C)(C)Oc2ccc(C(F)(F)F)cc2)ncc1C#N, the growth was -51.1% (active). COc1ccc(-c2nnc(N3CCN(C(=O)CN4CCN(c5ccc(Cl)cc5)CC4)CC3)nc2-c2ccc(OC)cc2)cc1 was tested, and the growth was -37.4% (active). C/C=C(/C(=O)NC(N)=O)C(C)C gave a growth of 91%. Work on Nc1nc(CSc2n[nH]c(N)n2)nc(Nc2ccccc2)n1 yielded a growth of 92.7%. For CCOC(=O)c1sc(NC(=O)COc2cccc(/C=C3\CCc4cc(OC)ccc4C3=O)c2)nc1C, the growth was -52.9% (active). CN(C)c1ccc(/C=C2\C=C(c3nc4ccccc4s3)OC2=O)cc1 gave a growth of 94.8%. With O=[N+]([O-])c1ccccc1NCSc1ccc(Cl)cc1 the growth was 65.7%. In the case of CCOC(=O)/C(C#N)=C1/NNC(=Nc2cccnc2)S1, the growth is reported as 102%. N=C1C(c2nc3ccccc3s2)=C(O)CN1c1cc(Cl)cc(Cl)c1 gave a growth of 35.5%. COc1ccc(-c2nc(-c3nc4ccc(Cl)cc4[nH]3)c3ccccn23)cc1 gave a growth of 82.8%. Nc1ccc(N=Nc2ccc(S(=O)(=O)O)cc2)c2ccccc12 gave a growth of 62.8%. Work on Cc1c(C(=O)N[C@H](CO)Cc2ccccc2)[nH]c2ccc(Cl)cc2c1=O yielded a growth of 99.7%. With COc1ccc(Nc2nc(SC)nc(-c3cccc([N+](=O)[O-])c3)c2C#N)cc1 the growth was 112%. CCOC(C)=N gave a growth of 78.7%. With CCOC(=O)c1sc(NC(=O)c2cc(OC)c(OC)c(OC)c2)nc1C the growth was 102%. Work on CCCCNC(=O)Oc1ccc(/C(=C(\C)c2ccccc2)c2ccc(OCCN3CCCCC3)cc2)cc1 yielded a growth of 49.4%. Work on CCOC(=O)N1CCN(S(=O)(=O)c2oc(-c3ccc(Cl)cc3)nc2C#N)CC1 yielded a growth of 56.4%. With CCC(CC(C)C)Nc1ccc(NC(CC)CC(C)C)cc1 (stereo not given) the growth was 35.3%. c1cc[n+](Cc2c3ccccc3cc3c2ccc2ccccc23)cc1 showed a growth of 36%. CN1CCN(Cc2ccc(NC(=O)c3cncc(C#Cc4cnccc4C#N)c3)cc2C(F)(F)F)CC1 showed a growth of 24.7%. C=CCSc1nnc(-c2ccc(C(C)(C)C)cc2)n1-c1cccc(C(F)(F)F)c1 was tested, and the growth was 5.96% (active). CCN(CC)CCNc1ccc(Cl)cc1Cl showed a growth of 92.9%. CCC(O)(C(c1ccccc1)c1ccccn1)C(c1ccccc1)c1ccccn1 (stereo not given) showed a growth of 79%. For O=[N+]([O-])c1ccc(NCSc2ccc(Cl)cc2)cc1, the growth was 83.2%. In the case of Brc1cnc2ccccc2c1, the growth is reported as 89.1%. Compound Fc1ccc(Nc2nnc(-c3ccc(Cl)cc3)o2)cc1 has a growth of 91.4%. For CCN=C1C=CC(=C(c2ccc(N(C)C)cc2)c2ccc(N(C)C)cc2)c2ccccc21, the growth was -9.26% (active). In the case of Oc1ccc(C(c2ccc(O)cc2)c2ccc(Br)cn2)cc1, the growth is reported as 106%. In the case of O=C1/C(=N\c2cc(=O)[nH]n2S(=O)(=O)c2ccccc2)Nc2ccccc21, the growth is reported as 102%. Work on O=C(O)c1ccnc(Br)c1 yielded a growth of 96.5%. COc1ccc(OC)c(CCn2cncc2-c2c[nH]c3cc(Br)ccc23)c1 was tested, and the growth was -9.46% (active). Work on COc1ccccc1/C(C)=N/NC(=O)CSc1nc2ccccc2c(=O)n1Cc1ccc(S(N)(=O)=O)cc1 yielded a growth of 101%. In the case of CCN(CC)c1ccc(C(=O)c2ccccc2)cc1, the growth is reported as 87.4%.
